Reference: PubChem BioAssay (Tox21)
Where “and” joins values, the source holds several entries; their conditions need not be identical. Equal entries are not always repeated. Results filed as inconclusive are left out. Where a call stands in place of a potency, no number is given. Values without a mark were called inactive. Calls of active or inactive are those of the source. The call rests on the fitted dose curve; in most records, active means well fitted curve in the direction sought with a large enough effect in the repeat runs; inconclusive means weak or mixed curves; inactive means no such curve, though single readings can be large; an effect the other way counts as inactive or inconclusive.

Experiments:
[1] = target: Cytochrome P450 1A2 (Homo sapiens) (UniProt P05177); assay: Cytochrome P450 Family 1 Subfamily A Member 2 (CYP1A2) small molecule antagonists: luciferase reporter qHTS assay (AID 1671199); conditions: P450-Glo CYP1A2 enzyme, luciferin luminescence, 1 h; series mostly up to 115 µM
In short: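 Enzymatic CYP1A2 assay, human, luminescent: 10 min compound–enzyme–substrate preincubation, 1 h NADPH-dependent turnover, 20 min detection step, room temperature throughout. Reduced light indicates lower CYP1A2 activity.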

[2] = target: Voltage-gated inwardly rectifying potassium channel KCNH2 (Homo sapiens) (UniProt Q12809); assay: Human Ether-a-go-go-Related Gene (hERG) channel small molecule antagonists: fluorescence cell-based qHTS assay (AID 1671200); conditions: hERG-U2OS cells, FluxOR thallium flux fluorescence; series mostly up to 76.8 µM;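 on activity change, negative = inhibition: hERG-expressing U2OS cells given a thallium stimulus after FluxOR II dye loading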
In short: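 Fluorescence at 540 nm emission (480 nm excitation) was recorded kinetically for 2 min at 1-second intervals once the thallium-containing stimulus reached cells previously loaded with FluxOR II dye.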

[3] = target: Cytochrome P450 3A4 (Homo sapiens) (UniProt P08684); assay: Cytochrome P450 Family 3 Subfamily A Member 4 (CYP3A4) small molecule antagonists: luciferase reporter qHTS assay (AID 1671201); conditions: P450-Glo CYP3A4 enzyme, luciferin luminescence, 1 h; series mostly up to 115 µM
In short: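 qHTS, 1536-well. CYP3A4 + proluciferin substrate, cpd 10 min RT → NADPH regen 1 h RT → detection reagent 20 min → luminescence (RLU). Ketoconazole positive control.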
Further: nearly all actives have a fitted effect of over 50% in size.
Potency means the concentration at half of the fitted maximal effect.

Chain of Cytochrome P450 1A2 (Homo sapiens) (P05177 whole entry, looked up): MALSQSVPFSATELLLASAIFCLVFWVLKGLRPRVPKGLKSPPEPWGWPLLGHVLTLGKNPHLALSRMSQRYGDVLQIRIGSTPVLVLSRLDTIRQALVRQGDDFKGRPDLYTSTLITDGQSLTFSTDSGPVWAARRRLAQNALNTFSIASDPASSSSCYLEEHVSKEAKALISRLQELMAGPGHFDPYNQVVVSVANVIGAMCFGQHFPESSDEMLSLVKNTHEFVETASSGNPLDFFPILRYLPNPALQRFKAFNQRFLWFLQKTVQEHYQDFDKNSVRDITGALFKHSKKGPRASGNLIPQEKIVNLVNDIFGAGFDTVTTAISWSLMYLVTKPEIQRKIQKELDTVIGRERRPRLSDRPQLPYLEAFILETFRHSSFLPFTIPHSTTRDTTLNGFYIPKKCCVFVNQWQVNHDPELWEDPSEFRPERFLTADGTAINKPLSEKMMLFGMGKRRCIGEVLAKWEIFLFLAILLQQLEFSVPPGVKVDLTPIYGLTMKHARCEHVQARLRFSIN
Chain of Cytochrome P450 3A4 (Homo sapiens) (P08684 whole entry, looked up): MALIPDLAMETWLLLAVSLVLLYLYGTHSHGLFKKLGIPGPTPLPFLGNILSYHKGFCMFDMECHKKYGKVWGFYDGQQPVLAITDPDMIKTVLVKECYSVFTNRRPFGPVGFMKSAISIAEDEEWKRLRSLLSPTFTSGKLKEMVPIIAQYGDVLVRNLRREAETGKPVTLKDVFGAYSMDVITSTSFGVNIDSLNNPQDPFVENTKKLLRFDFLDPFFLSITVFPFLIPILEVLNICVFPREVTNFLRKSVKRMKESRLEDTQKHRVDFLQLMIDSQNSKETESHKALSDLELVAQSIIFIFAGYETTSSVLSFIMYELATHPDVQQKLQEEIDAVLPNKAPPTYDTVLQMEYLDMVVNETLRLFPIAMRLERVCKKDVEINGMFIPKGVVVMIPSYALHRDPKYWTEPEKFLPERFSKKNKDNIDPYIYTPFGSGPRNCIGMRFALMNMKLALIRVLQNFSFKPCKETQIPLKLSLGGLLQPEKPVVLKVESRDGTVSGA
Chain of Voltage-gated inwardly rectifying potassium channel KCNH2 (Homo sapiens) (Q12809 whole entry, looked up): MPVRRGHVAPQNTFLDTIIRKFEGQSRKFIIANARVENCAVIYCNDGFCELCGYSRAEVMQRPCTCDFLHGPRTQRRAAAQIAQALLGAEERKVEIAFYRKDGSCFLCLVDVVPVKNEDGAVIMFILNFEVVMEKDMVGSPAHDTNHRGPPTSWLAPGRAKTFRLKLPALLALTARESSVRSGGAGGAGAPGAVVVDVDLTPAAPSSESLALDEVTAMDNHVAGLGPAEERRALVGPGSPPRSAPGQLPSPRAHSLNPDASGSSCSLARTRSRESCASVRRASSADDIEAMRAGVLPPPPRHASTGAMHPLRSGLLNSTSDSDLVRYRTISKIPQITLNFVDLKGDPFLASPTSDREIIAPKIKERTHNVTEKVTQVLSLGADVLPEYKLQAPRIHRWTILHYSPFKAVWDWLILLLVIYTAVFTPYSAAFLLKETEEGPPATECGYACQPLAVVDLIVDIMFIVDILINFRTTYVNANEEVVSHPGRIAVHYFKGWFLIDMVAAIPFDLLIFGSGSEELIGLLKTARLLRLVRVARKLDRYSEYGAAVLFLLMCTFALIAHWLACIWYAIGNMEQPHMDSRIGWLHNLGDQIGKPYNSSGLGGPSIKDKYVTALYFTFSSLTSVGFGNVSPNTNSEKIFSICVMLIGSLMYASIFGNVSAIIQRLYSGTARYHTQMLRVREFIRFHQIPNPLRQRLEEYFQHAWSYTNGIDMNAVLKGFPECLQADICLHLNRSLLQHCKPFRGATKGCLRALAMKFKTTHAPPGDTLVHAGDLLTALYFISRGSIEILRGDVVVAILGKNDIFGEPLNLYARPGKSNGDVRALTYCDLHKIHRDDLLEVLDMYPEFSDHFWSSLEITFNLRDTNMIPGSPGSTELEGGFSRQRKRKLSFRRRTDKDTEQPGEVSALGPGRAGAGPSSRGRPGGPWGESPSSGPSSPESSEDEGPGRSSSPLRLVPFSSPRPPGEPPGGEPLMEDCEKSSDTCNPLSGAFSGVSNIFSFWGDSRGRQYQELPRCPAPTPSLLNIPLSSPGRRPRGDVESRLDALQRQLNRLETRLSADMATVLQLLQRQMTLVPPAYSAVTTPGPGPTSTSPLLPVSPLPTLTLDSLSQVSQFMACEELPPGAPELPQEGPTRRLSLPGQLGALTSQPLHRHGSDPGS

Row | SMILES | Potency [1] | Potency [2] | Potency [3] | activity change, negative = inhibition [1] | activity change, negative = inhibition [2] | activity change, negative = inhibition [3]
1 | C=C(C)c1cccc(C(=C)C)c1 | inactive | inactive | inactive | – | – | –
2 | CC(=O)OCC=C(C)C | inactive | inactive | inactive | – | – | –
3 | CN(C)C(=O)COC(=O)Cc1ccc(OC(=O)c2ccc(N=C(N)N)cc2)cc1 | inactive | inactive | inactive | – | – | –
4 | Cl[Si](Cl)(c1ccccc1)c1ccccc1 | 64.8 µM (active) | inactive | 5.14 µM (active) | – | – | –
5 | O=C(/C=C/c1ccc(O)c(O)c1)O[C@@H](C(=O)O)[C@@H](OC(=O)/C=C/c1ccc(O)c(O)c1)C(=O)O | inactive | inactive | inactive | – | – | –
6 | O=C(O)Cc1ccccc1Nc1c(Cl)cccc1Cl | inactive | inactive | inactive | – | – | –
7 | CC(=O)CC(=O)Nc1ccc(S(=O)(=O)O)cc1 | inactive | inactive | inactive | – | – | –
8 | Cc1ccc(O)c(N)c1 | 40 µM (active) | inactive | 15.9 µM (active) | – | – | –
9 | OC[C@@H](O)[C@@H](O)CO | inactive | inactive | inactive | – | – | –
10 | CN(C)Cc1ccccc1O | inactive | inactive | inactive | – | – | –
11 | C/C=C/C=C/COC(=O)C(C)C | 35.6 µM (active) | inactive | 28.3 µM (active) | – | – | –
12 | COC(=O)C1=C(C)NC(C)=C(C(=O)OCCN2CCN(C(c3ccccc3)c3ccccc3)CC2)C1c1cccc([N+](=O)[O-])c1 (stereo not given) | inactive | 5.35 µM (active) | inactive | – | – | –
13 | COc1cc2nc(N3CCN(C(=O)c4ccco4)CC3)nc(N)c2cc1OC | – | – | – | 1.24% [at 23.6 µM] | -1.36% [at 15.8 µM] | 135% [at 23.6 µM]
14 | Clc1nnc(Cl)c2ccccc12 | 11.2 µM (active) | inactive | inactive | – | – | –
15 | Cc1c(N)cccc1C(F)(F)F | 13.8 µM (active) | inactive | inactive | – | – | –
16 | Cc1cc(-n2nc3ccc(Cl)cc3n2)c(O)c(C(C)(C)C)c1 | inactive | inactive | inactive | – | – | –
17 | CC[C@H](C)COC(=O)/C=C/c1ccc(N=Cc2ccc(OC)cc2)cc1 | 5.63 µM (active) | 43.6 µM (active) | 5.63 µM (active) | – | – | –
18 | O=C(O)c1ccc2cc(C(=O)O)ccc2c1 | inactive | inactive | inactive | – | – | –
19 | c1ccc(SSc2ccccc2)cc1 | 3.19 µM (active) | inactive | inactive | – | – | –
20 | Clc1sc(Cl)c(Cl)c1Cl | inactive | inactive | inactive | – | – | –
21 | CCC(=O)OC(=O)CC | inactive | inactive | inactive | – | – | –
22 | CCCCCCCC | inactive | inactive | inactive | – | – | –
23 | CCCC1CCC(=O)CC1 | inactive | inactive | inactive | – | – | –
24 | CCCCC/C=C\C/C=C\CCCCCCCC(=O)O | inactive | inactive | 39.9 µM (active) | – | – | –
25 | Cc1c(C)c2c(c(C)c1O)CC[C@@](C)(CCC[C@H](C)CCC[C@H](C)CCCC(C)C)O2 | inactive | inactive | inactive | – | – | –

Row | SMILES | Potency [1] | Potency [2] | Potency [3] | activity change, negative = inhibition [1] | activity change, negative = inhibition [2] | activity change, negative = inhibition [3]
26 | COC(=O)c1ccccc1OC | 25.2 µM (active) | inactive | inactive | – | – | –
27 | Nc1ccc(C(=O)O)c(O)c1 | inactive | inactive | inactive | – | – | –
28 | CCCCCCCCCCOC(=O)c1ccccc1C(=O)OCCCCCCCC | inactive | inactive | inactive | – | – | –
29 | O=C(Oc1ccccc1)Oc1ccccc1 | 35.4 µM (active) | inactive | inactive | – | – | –
30 | CC(C)=CCC1=C(O)c2ccccc2C(=O)C1=O | 11.2 µM (active) | inactive | inactive | – | – | –
31 | CC[N+](CC)(CC)CCOc1ccc(/C=C/c2ccccc2)cc1 | inactive | 8.49 µM (active) | inactive | – | – | –
32 | CCc1oc2ccccc2c1C(=O)c1cc(I)c(O)c(I)c1 | inactive | inactive | inactive | – | – | –
33 | S=c1nccc[nH]1 | 35.6 µM (active) | inactive | inactive | – | – | –
34 | CC(C)=CCNc1ncnc2c1ncn2[C@@H]1O[C@H](CO)[C@@H](O)[C@H]1O | inactive | inactive | inactive | – | – | –
35 | Oc1cc(Cl)cc(Cl)c1Cl | 16.3 µM (active) | inactive | inactive | – | – | –
36 | [Cu+] | 39.9 µM (active) | inactive | 39.9 µM (active) | – | – | –
37 | COC(=O)c1ccccc1C | inactive | inactive | inactive | – | – | –
38 | Cc1cc(-c2ccc(N=Nc3cc(S(=O)(=O)O)c4ccccc4c3N)c(C)c2)ccc1N=Nc1cc(S(=O)(=O)O)c2ccccc2c1N | inactive | 19.6 µM (active) | inactive | – | – | –
39 | C=C(C)C(=O)OCCCCCCCCCC | inactive | inactive | inactive | – | – | –
40 | Cc1ccc(C(=O)O)cc1 | inactive | inactive | inactive | – | – | –
41 | O[C@@H]([C@H](O)[C@H](O)CBr)[C@H](O)CBr | 70.9 µM (active) | inactive | inactive | – | – | –
42 | Cc1cccc(C(=O)O)c1O | inactive | inactive | inactive | – | – | –
43 | CCN(CCN)c1cccc(C)c1 | 11.4 µM (active) and 20 µM (active) | 24.5 µM (active) | 12.7 µM (active) and 35.6 µM (active) | – | – | –
44 | CCC(=O)C(=O)CC | inactive | inactive | 5.88 µM (active) | – | – | –
45 | CCN(CC)c1ccc2c(-c3ccc(S(=O)(=O)O)cc3S(=O)(=O)[O-])c3ccc(=[N+](CC)CC)cc-3oc2c1 | 20.7 µM (active) | inactive | 14.6 µM (active) | – | – | –
46 | CC1=Nc2ccccc2C1(C)C | 63.4 µM (active) | inactive | 63.4 µM (active) | – | – | –
47 | Nc1nc(N)nc(-c2cc(Cl)ccc2Cl)n1 | 17.4 µM (active) | inactive | inactive | – | – | –
48 | ClCCl | inactive | inactive | inactive | – | – | –
49 | CNc1ccc([N+](=O)[O-])cc1 | 35.7 µM (active) | inactive | inactive | – | – | –
50 | CCc1cccc(CC)c1NC(=O)CN(CC(=O)O)CC(=O)O | inactive | inactive | inactive | – | – | –
